Compound activity as filed in PubChem.
Only some compounds are listed: those with a hit (about 2% of all), similar ones and a draw of the others.
aSyn yeast inh – rescues yeast growth from alpha-synuclein toxicity; Yeast expressing alpha-synuclein, growth rescue, BacTiter-Glo, 24 h; 370,000 tested, 0.14% active; Potency, µM (series often up to 46.1 µM), inactives show at the top dose growth rescue (activation), hits mostly activators; also: % of control where 0% means no effect; nearly all actives have a fitted effect of over 65% in size
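Galactose-induced alpha-syn yeast (OD600=0.02, raffinose-pregrown) + pinned cpd, 24 hr, 30 deg C; growth by BacTiter-Glo luminescence. Growth restoration scores as activation.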
Abeta rescue – A-beta toxicity reversal in yeast; yeast expressing A-beta42, growth rescue, OD600, 48 h; response scale: 0% DMSO, 100% iron-clioquinol control; Potency, µM (top dose mostly 46.1 µM), most hits filed as activators; 410,000 tested, 0.063% active; AID 1347071; also: nearly all actives have a fitted effect of over 55% in size
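Yeast growth medium received pinned compounds, then yeast cells expressing toxic A-beta were added; plates incubated at 30 C for 48 hr. Growth read as absorbance at 600 nm, normalized to DMSO and equimolar FeCl3 plus clioquinol controls.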
TDP-43 yeast inh – inhibitors of TDP-43 toxicity in yeast; TDP-43 expressing yeast growth rescue, BacTiter-Glo, 24 h; Potency, µM (series often up to 46.1 µM), without a hit: at the highest dose growth rescue (activation), actives largely listed as activators; 410,000 tested, 1.8% active; also: % of control where 0% means no effect; nearly all actives have a fitted effect of over 50% in size
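Yeast expressing TDP-43 (pregrown in raffinose, seeded at OD600=0.02 in galactose medium) exposed to compounds 24 hr at 30 deg C. Growth read by BacTiter-Glo luminescence; rescue of toxicity appears as increased signal.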
Rango complex inh – prevents formation of the Rango-importin beta complex | Q14974 | Rango CFP/YFP FRET sensor + importin beta, 45 min | Potency, µM (doses to about 92.2 µM), for inactives: at the top dose inhibition of complex formation | 340,000 tested, 0.031% active; calls by dose curve;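 also: 0% = DMSO wells and 100% = buffer wells lacking importin beta; nearly all actives have a fitted effect of over 15% in size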
Target sequence (Q14974 whole entry, looked up): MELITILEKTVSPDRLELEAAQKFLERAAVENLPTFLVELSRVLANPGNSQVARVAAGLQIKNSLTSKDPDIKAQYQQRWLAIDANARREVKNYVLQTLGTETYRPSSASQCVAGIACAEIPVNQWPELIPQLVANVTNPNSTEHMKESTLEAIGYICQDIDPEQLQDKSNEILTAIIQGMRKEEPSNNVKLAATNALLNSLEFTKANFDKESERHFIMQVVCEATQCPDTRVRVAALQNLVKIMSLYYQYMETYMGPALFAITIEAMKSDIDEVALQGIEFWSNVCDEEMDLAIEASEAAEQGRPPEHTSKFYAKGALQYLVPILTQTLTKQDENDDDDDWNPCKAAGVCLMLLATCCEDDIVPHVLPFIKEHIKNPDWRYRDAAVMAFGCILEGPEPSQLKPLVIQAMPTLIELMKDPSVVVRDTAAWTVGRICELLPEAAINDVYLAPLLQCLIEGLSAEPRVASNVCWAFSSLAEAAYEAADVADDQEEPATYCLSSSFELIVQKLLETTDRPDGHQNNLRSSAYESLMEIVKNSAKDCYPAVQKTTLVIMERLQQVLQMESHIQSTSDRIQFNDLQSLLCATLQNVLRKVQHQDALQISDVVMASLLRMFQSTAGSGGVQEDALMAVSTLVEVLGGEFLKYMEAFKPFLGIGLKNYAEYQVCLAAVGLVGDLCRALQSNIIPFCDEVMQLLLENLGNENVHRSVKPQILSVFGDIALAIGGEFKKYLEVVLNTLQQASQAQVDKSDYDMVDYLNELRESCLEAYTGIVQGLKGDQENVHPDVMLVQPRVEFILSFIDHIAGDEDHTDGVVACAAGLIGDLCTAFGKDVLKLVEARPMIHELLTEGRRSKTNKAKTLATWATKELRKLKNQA
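FRET biosensor (snurportin 1 IBB flanked by EYFP and cerulean), 50 nM, with compound 5 min, then 0.125 microM importin beta in PBS, 1 mM DTT, 0.02% Tween-20, 0.1% BSA. CFP/YFP ratio read after 45 min at room temperature; pre-read flags interference.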
Rango release inh – prevents RanGTP from dissociating the Rango-importin beta complex. O95149+P62826. Biochemical FRET Rango-importin beta, RanGTP-induced dissociation. Potency, µM (top dose mostly 46.1 µM), without a hit: at the top dose activity change, negative = inhibition. 340,000 tested, 0.071% active; calls by dose curve; also: % of control where 0% means no effect; nearly all actives have a fitted effect of over 45% in size
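Rango (0.1 uM)–importin beta (0.25 uM) complex; RanGTP-RCC1 trigger; 45 min RT; CFP/YFP FRET read.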
ASM inhibitor – inhibitors of human secretory acid sphingomyelinase. P17405. 340,000 tested, 0.006% active. placental ASM, HMU-PC fluorogenic substrate, 60 min. Potency, µM (top dose mostly 57.5 µM), for inactives: at the top dose activity change, negative = inhibition, actives largely listed as inhibitors
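Human placenta-derived ASM preincubated with compound 10 min at room temperature, then reacted with 9 uM (final) fluorogenic HMU-PC substrate for 60 min at 37 C. Stop solution raises pH to 10; fluorescence read at Ex 386/Em 447 nm.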
* hit, by the source's call; i = inactive; ? = inconclusive; . = no result given; [ ] = dose if it differs, or a comment. Unless noted, calls follow the shape of the dose curve; as a rule, active = well fitted curve in the direction sought with a large enough effect; inconclusive = small, poorly fitted or top-dose-only effect, or another doubt; inactive = no such curve, though single readings can be large; an effect the other way counts as inactive or inconclusive. Potency is read from the fitted curve at half-maximal effect.

SMILES | aSyn yeast inh | Abeta rescue | TDP-43 yeast inh | Rango complex inh | Rango release inh | ASM inhibitor
CC(C)(C)NC(=S)NC(=O)C12CCC3CC(CC(C3)C1)C2 | -7% | 6.3µM* | 0% | -1% | 15% | -2%
CCC(Oc1ccccc1)C(=O)Nc1cc(-c2cccc(C)c2)nn1-c1ccccc1 (stereo not given) | . | i | -9% | . | . | .
CCOc1ccc(Nc2c3c(nc4nncn24)CCC3)cc1 | . | i | 35µM* | . | . | .
O/N=C(/CI)c1ccc2ccccc2c1 | 4% | . | . | . | . | .
O=C(c1cnn(-c2ccccc2)c1)c1ccccc1O | 3% | i | ? | 2% | 0% | -2%
COCC(=O)N1C[C@H]2CON(C)[C@H]2C[C@H]1c1cccc(-c2ccccc2OC)c1 | 0% | i | 0% | . | . | .
COc1ccccc1CN(C)CC(=O)Nc1cccc(S(=O)(=O)N2CCCCC2)c1 | 1% | i | 3.2µM* | -1% | 1% | 3%
COc1ccc(OC)c2c1C(=O)c1ccccc1C2=O | -5% | i | 25µM* | ? | ? | -9%
CCOC(=O)Cn1cc(C(=O)c2ccco2)c2ccccc21 | -3% | i | 18µM* | -3% | -7% | 5%
CCOC(=O)c1noc2ncnc(Nc3cc(Cl)c(OC)cc3OC)c12 | . | i | 20% | . | . | .
Cc1ccc(NC(=O)C2CCN(c3cnccn3)CC2)cc1 | 2% | i | 7% | -1% | 11% | 24%
COc1cc(/C=C/C(=O)c2ccc3c(c2)OCCO3)cc(Br)c1OCC(=O)N(C)C | 11% | i | 25µM* | ? | ? | 0%
COc1cccc(-c2nnc(SCc3cccnc3)o2)c1 | 21% | i | 13µM* | 0% | 2% | 0%
O=C(Nc1ccccc1)c1cc(C2CCCN(C(=O)C/C=C/c3ccccc3)C2)on1 (stereo not given) | -4% | i | 22µM* | . | . | .
COc1ccc(N2CCN(C(=O)Cc3noc4ccc(C)cc34)CC2)cc1 | . | i | 11µM* | . | . | .
Clc1ccc(-c2n[nH]c3c2CCCC3)cc1 | 9% | i | 16% | 4% | 8% | -6%
COCCNc1nc2cc(-c3ccccc3)sc2c(=O)n1C | 11% | i | 20µM* | . | . | .
CCOC(=O)c1ccc2nc(NC(=O)C(C)C)sc2c1 | -6% | ? | 10µM* | -2% | -27% | 13%
CC1(C(=O)NS(=O)(=O)c2ccc(Cl)cc2)CCN1C(=O)Cc1cccc2ccccc12 (stereo not given) | 0% | i | 3% | . | . | .
Cc1nn(-c2ccccc2)c(Cl)c1CN(C(=O)CCl)c1ccc(Cl)cc1 | -35% | i | 20µM* | -4% | 2% | 0%
Clc1cccc(Cc2c(-c3cccc(Cl)c3)nc3ccc(Br)cn23)c1 | -12% | i | 35µM* | . | . | .
O=C(Nc1c(Cl)cccc1Cl)c1cc(-c2ccc3c(c2)OCO3)on1 | . | i | 33% | . | . | .
O=C(c1ccc(Sc2cccc(Cl)c2)c([N+](=O)[O-])c1)N1CCN(c2ccccn2)CC1 | ? | 5µM* | 22µM* | -1% | ? | -11%
c1ccc(-c2ccc(-c3csc4ncnc(Sc5nnnn5-c5ccccc5)c34)cc2)cc1 | 1% | . | . | . | . | .
COc1cc2[nH]c(C(=O)N3CCc4ccccc4C3)cc2c(OC)c1OC | -16% | i | 22µM* | 3% | 34% | -3%
SMILES | aSyn yeast inh | Abeta rescue | TDP-43 yeast inh | Rango complex inh | Rango release inh | ASM inhibitor
COc1ccc(NC(=O)c2sccc2OS(=O)(=O)N(C)C)cc1 | 2% | i | -8% | 1% | 11% | -3%
Cc1cc(C)cc(OCC(=O)NNC(=O)c2cc(C)[nH]n2)c1 | 1% | i | -23% | -5% | 3% | -1%
O=C(CN1CCCN(Cc2ccccc2Cl)S1(=O)=O)Nc1ccc2c(c1)OCCO2 | . | i | ? | . | . | .
Cc1ccccc1CSCc1ccc(C(=O)NCCc2ccccc2)o1 | 22% | i | 35µM* | . | . | .
CCCCCCC(=O)N1C/C=C\C(c2ccc(OC)cc2)N(Cc2ccc(F)cc2)C(=O)C1 (stereo not given) | 8% | i | 28µM* | 1% | -6% | -17%
Nc1ccc(C(Cc2ccnc3ccccc23)Cc2ccnc3ccccc23)cc1 | 2% | . | . | . | . | .
COc1ccc(-c2noc(-c3ccc(C)cc3Cl)n2)cc1OC | . | i | -10% | . | . | .
COc1ccc(-c2nc3ccc(Br)cn3c2Cc2cccc(Cl)c2)cc1OC | ? | i | 22µM* | . | . | .
O=c1cc(COn2nnc3ccc(C(F)(F)F)cc32)nc2sccn12 | 12% | i | 10µM* | -1% | -5% | -2%
CCOC(=O)COn1c(=O)c(-c2ccc(C)cc2)[n+]([O-])c2ccccc21 | 1% | i | 10% | -2% | -9% | 18%
Cc1cc(C)cc(NC(=O)/C=C/c2ccc([N+](=O)[O-])s2)c1 | -7% | i | 13% | ? | 1µM* | -3%
Cc1cc(C)cc(OCC(=O)Nc2nc(-c3ccccn3)cs2)c1 | 2% | i | 13% | -2% | 5% | -3%
COc1ccccc1/C=C1\C=Cc2ccccc21 | -13% | . | . | . | . | .
CCOC(=O)c1ccccc1NC(=S)N1CC(C)CC(C)C1 (stereo not given) | -14% | i | -4% | 2% | 13% | 0%
Cc1cc(O)c(NC(=O)c2cc([N+](=O)[O-])ccc2Cl)cc1C | -3% | i | 14µM* | 1% | 2% | 16%
Cc1sc2ccccc2[n+]1CC(=O)O | -4% | i | 6% | ? | 2% | -3%
O=C(CCC1N=C2c3ccccc3N=C(SCC(=O)Nc3ccc(F)cc3)N2C1=O)NCc1cccs1 (stereo not given) | . | i | 35µM* | . | . | .
Cc1ccccc1NC(=O)CSc1nc2c(oc3ccccc32)c(=O)n1Cc1ccco1 | . | i | 0% | . | . | .
COc1ccccc1-c1cc(NC=O)c2ncc(-c3cccc(C(C)=O)c3)n2c1 | 4% | i | 18µM* | . | . | .
Cc1cccc(N2CCN(C(=O)c3c(C)oc4ncnc(N5CCCCC5)c34)CC2)c1C | . | i | 35µM* | . | . | .
Nc1ccc(Br)c2c1C(=O)c1ccccc1C2=O | 18% | i | 6.3µM* | 0% | 2% | -16%
CN(C)c1ccc(C(CNS(=O)(=O)c2ccc(F)cc2)c2c[nH]c3ccccc23)cc1 (stereo not given) | -2% | i | 9% | -2% | 1% | -19%
CSc1nn(Cc2ccc(Cl)cc2)c(N(C(C)=O)C(C)=O)c1S(=O)(=O)c1ccccc1 | . | i | ? | . | . | .
COc1ccc(COC(=O)C2CCN(C(=O)c3ccc(Cl)cc3)CC2)cc1F | 1% | i | -6% | 0% | -20% | -2%
CCCCn1c(-c2cccs2)nc2nc3ccccc3nc21 | 5% | i | 13µM* | ? | ? | i
COc1cccc(C(=O)OCC(=O)c2ccc(Br)s2)c1OC | -5% | i | 1.8µM* | 1% | 6% | 2%
